Results reported in PubChem BioAssay AID1159580 (chemical genetic matrix, 2015).
Several values for one entry are separate records, joined by “and”; a condition that tells them apart may be missing. Equal entries are not always repeated. Among all 5,500 compounds or so, about 2,000 (36%) were called active. Inconclusive results (about 18%) are left out. No stated cut-off is given here; in the data, active means normalized growth mostly below about 0.91 (no sharp cut-off); inconclusive means no clear call, values can overlap the other calls; inactive means mostly above about 0.92. This is one part of the list.

Assay: chemical genetic growth profiling, strain panel (AID 1159580);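 further: tested at 20 µM; growth read once vehicle control cultures reached saturation at 30 °C; 1 = growth at the plate median or of vehicle wells; lower values mean less growth of the strain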
Conditions: S. cerevisiae deletion strains, growth OD

Measured: normalized growth

NC[C@H]1O[C@H](O[C@H]2C(O[C@@H]3O[C@H](CO)[C@@H](O)[C@H]3O)[C@@H](O)[C@H](N)C[C@@H]2N)[C@H](N)[C@@H](O)[C@@H]1O (some centres not stated)
inactive: locus YAL013W, strain DEP1, active compounds read low 1 | locus YAL021C, strain ccr4, active compounds read low 1.02 | locus YAL026C, strain drs2, active compounds read low 0.998 | locus YAL030W, strain snc1, active compounds read low 0.994 | locus YBL061C, strain skt5, active compounds read low 0.997 | locus YBR009C, strain hhf1, active compounds read low 0.975 | locus YBR021W, strain FUR4, active compounds read low 0.969 | locus YBR023C, strain chs3, active compounds read low 0.995 | locus YBR171W, strain sec66, active compounds read low 0.992 | locus YBR229C, strain ROT2, active compounds read low 0.99 | locus YBR231C, strain swc5, active compounds read low 0.998 | locus YBR279W, strain paf1, active compounds read low 0.999 | locus YCL011C, strain gbp2, active compounds read low 1 | locus YCL016C, strain dcc1, active compounds read low 0.996 | locus YCL029C, strain bik1, active compounds read low 0.987 | locus YCL061C, strain MRC1, active compounds read low 0.989 | locus YCL069W, strain vba3, active compounds read low 0.997 | locus YCR088W, strain abp1, active compounds read low 0.998 | locus YDL005C, strain med2, active compounds read low 1.01 | locus YDL035C, strain GPR1, active compounds read low 1.01 | locus YDL040C, strain nat1, active compounds read low 0.983 | locus YDL074C, strain BRE1, active compounds read low 0.985 | locus YDL101C, strain DUN1, active compounds read low 0.987 | locus YDL134C, strain PPH21, active compounds read low 0.988 | locus YDL185W, strain tfp1, active compounds read low 0.983 | locus YDL192W, strain arf1, active compounds read low 0.996 | locus YDR001C, strain nth1, active compounds read low 0.989 | locus YDR069C, strain doa4, active compounds read low 0.99 | locus YDR101C, strain arx1, active compounds read low 0.972 | locus YDR137W, strain rgp1, active compounds read low 1.02 | locus YDR150W, strain NUM1, active compounds read low 1 | locus YDR159W, strain sac3, active compounds read low 0.982 | locus YDR162C, strain NBP2, active compounds read low 1 | locus YDR195W, strain ref2 0.939 | locus YDR297W, strain sur2, active compounds read low 0.99 | locus YDR318W, strain mcm21, active compounds read low 0.996 | locus YDR334W, strain swr1, active compounds read low 0.997 | locus YDR335W, strain msn5, active compounds read low 0.994 | locus YDR388W, active compounds read low 0.992 | locus YDR392W, strain spt3, active compounds read low 0.918 | locus YDR502C, strain sam2, active compounds read low 0.998 | locus YEL003W, strain gim4, active compounds read low 1 | locus YEL037C, strain rad23, active compounds read low 0.995 | locus YEL061C, strain CIN8 (second series), active compounds read low 0.991 | locus YEL061C, strain CIN8, active compounds read low 0.999 | locus YER015W, strain faa2, active compounds read low 0.998 | locus YER016W, strain bim1, active compounds read low 0.993 | locus YER110C, active compounds read low 0.993 | locus YER111C, strain swi4, active compounds read low 0.977 | locus YER155C, strain BEM2 (second series), active compounds read low 0.974 | locus YER155C, strain BEM2, active compounds read low 0.957 | locus YER167W, strain BCK2, active compounds read low 1 | locus YFR010W, strain ubp6, active compounds read low 0.999 | locus YGL078C, strain dbp3, active compounds read low 0.988 | locus YGL086W, strain mad1, active compounds read low 0.994 | locus YGL167C, strain pmr1, active compounds read low 0.992 | locus YGL173C, strain kem1, active compounds read low 1 | locus YGL227W, strain vid30, active compounds read low 0.989 | locus YGL240W, strain doc1, active compounds read low 0.991 | locus YGL248W, strain PDE1, active compounds read low 0.994 | locus YGL253W, strain hxk2, active compounds read low 0.985 | locus YGR078C, strain PAC10, active compounds read low 0.994 | locus YGR135W, strain pre9, active compounds read low 0.985 | locus YGR229C, strain SMI1, active compounds read low 1.03 | locus YGR252W, strain gcn5, active compounds read low 1.08 | locus YHR013C, strain ard1, active compounds read low 0.976 | locus YHR027C, strain rpn1, active compounds read low 1 | locus YHR030C, strain SLT2, active compounds read low 0.994 and 0.986 | locus YHR079C, strain IRE1 (second series), active compounds read low 0.983 | locus YHR079C, strain IRE1, active compounds read low 0.993 | locus YHR094C, strain hxt1, active compounds read low 0.99 | locus YHR129C, strain ARP1, active compounds read low 0.986 | locus YHR142W, strain chs7, active compounds read low 1.01 | locus YHR200W, strain rpn10, active compounds read low 0.989 | locus YIL066C, strain RNR3, active compounds read low 0.991 | locus YIL073C, strain SPO22, active compounds read low 1.01 | locus YIL125W, strain kgd1, active compounds read low 1 | locus YIR030C, strain dcg1, active compounds read low 0.988 | locus YJL092W, strain hpr5, active compounds read low 0.994 | locus YJL095W, strain BCK1 (second series), active compounds read low 0.995 | locus YJL095W, strain BCK1, active compounds read low 0.984 and 1.02 | locus YJL115W, strain asf1, active compounds read low 0.995 | locus YJL129C, strain trk1, active compounds read low 1 | locus YJL134W, strain LCB3, active compounds read low 0.992 | locus YJL154C, strain vps35, active compounds read low 0.986 | locus YJL164C, strain tpk1, active compounds read low 1 | locus YJL166W, strain qcr8, active compounds read low 1.01 | locus YJL168C, strain set2, active compounds read low 0.986 | locus YJL187C, strain SWE1 (second series), active compounds read low 0.991 | locus YJL187C, strain SWE1, active compounds read low 0.997 | locus YJR043C, strain POL32, active compounds read low 0.994 | locus YJR066W, strain TOR1, active compounds read low 0.93
